ATXN2 expr inh = reduces ATXN2 reporter expression in HEK-293 cells | HEK-293 ATXN2-luciferase reporter, luminescence, 24 h | Potency, µM (top dose mostly 57 µM), for inactives: top-dose activity change, negative = inhibition, hits mostly inhibitors | 360,000 compounds, 0.72% hits; further: on the % scale 0 is the no-effect control and ±100 the full control effect; nearly all actives have a fitted effect of over 55% in size
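ATXN2-luciferase reporter cells (luciferase flanked by upstream and downstream ATXN2 gene portions) were treated 24 h at 37 °C with compounds at up to 57 uM. SteadyGlo luminescence gave expression; GF-AFC fluorescence gave viability.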
HT1080 IDH1KD tx = kills HT-1080 cells with IDH1 knockdown. HT-1080 IDH1 knockdown viability, ATP luminescence, 48 h. Potency, µM (top dose mostly 46.1 µM), for the others: at the top dose activity, negative = toxicity, hits mostly cytotoxic. 360,000 compounds, 2% hits;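 further: 0% = DMSO wells and -100% = cell-free medium wells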
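Cytotoxicity counter-line: IDH1KD HT-1080, 48 h, CellTiter-Glo. Curves classed by r2, magnitude and activity.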
HT1080-NT tox = kills 2HG-producing HT-1080-NT fibrosarcoma cells. HT-1080-NT fibrosarcoma viability, CellTiter-Glo ATP luminescence, 48 h. 360,000 compounds, 1.6% hits. AID 686970. Potency, µM (highest dose often 46.1 µM), for the others: at the top dose activity, negative = less viability, most hits filed as cytotoxic;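 further: NT is the 2HG producing partner of a matched IDH1 knockdown line; 0% = DMSO-treated cells and -100% = media-only wells without cells; nearly all actives have a fitted effect of over 55% in size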
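HT-1080-NT; 750 cells/well; 5% FBS RPMI; 48 h compound, 37 degrees C; CellTiter-Glo luminescence; curve fitting and curve-class assignment.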
HepG2 tox = HepG2 cytotoxicity, counter-screen for TGF-b inhibitors; HepG2 CAGA-GFP viability, ATP luminescence, 18 h; Potency, µM (doses to about 46.1 µM), inactives show at the top dose activity change, negative = cytotoxicity, usual class: cytotoxic; 410,000 compounds, 0.76% hits
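HepG2 CAGA-GFP cells (1000/well, DMEM with 1% FBS) received compound, then TGF-beta at 500 pg/mL final, and were incubated 18 hours at 37 degrees C. Viability was read by CellTiter-Glo luminescence. Media-only wells were set as complete cell-killing and DMSO as no toxicity.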
ATXN viability = viability counter-screen for ATXN expression inhibitors; S2 cells (HEK-293 line with an ATXN2-luciferase reporter) viability, CellTiter-Fluor protease fluorescence, 24 h; 400,000 compounds, 0.49% hits; Potency, µM (doses to about 56.7 µM), most hits filed as cytotoxic; further: nearly all actives have a fitted effect of over 40% in size
TGFb inhibitor = inhibitors of TGF-b signaling | HepG2 CAGA-GFP TGF-b/SMAD3 reporter, GFP fluorescence, 18 h; TGF-beta stimulated, 500 pg/mL final | Potency, µM (titrated, usually from 46.1 µM), without a hit: at the highest dose activity, negative = inhibition, hits mostly inhibitors | 410,000 compounds, 1.2% hits; further: on the % scale 0 is the no-effect control and ±100 the full control effect; nearly all actives have a fitted effect of over 65% in size
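Cell-based qHTS in HEPG2 carrying a CAGA-GFP Smad reporter; compounds added before 500 pg/mL final TGF-beta, 18 h incubation at 37 degrees C, GFP fluorescence quantified per cell by imaging cytometry.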
The depositor's hits bear a star; i = inactive; ? = inconclusive; · = not tested or not shown; [ ] = dose if it differs, or a comment. Compounds with a hit are over-represented: about 3.8% of the library has one in this group of screens. The call rests on the fitted dose curve; in most records, active means well fitted curve in the direction sought with a large enough effect; inconclusive means small, poorly fitted or top-dose-only effect, or another doubt; inactive means no such curve, though single readings can be large; an effect the other way counts as inactive or inconclusive. Potency means the concentration at half of the fitted maximal effect.

SMILES	ATXN2 expr inh	HT1080 IDH1KD tx	HT1080-NT tox	HepG2 tox	ATXN viability	TGFb inhibitor
CCCCCCCCCCn1ccc(=N)cc1	?	10µM*	?	-49%	i	?
O=[N+]([O-])c1ccc2c(c1)C=C/C2=C\c1ccc(C=S)cc1	·	·	·	-2%	·	-1%
Cc1cc(N2CCN(C)CC2)nc2ccc(NC(=S)NCc3cccs3)cc12	-4%	23µM*	18µM*	-19%	?	9%
Fc1ccc(NC(=S)NNc2ncc(C(F)(F)F)cc2Cl)c(F)c1	14µM*	16µM*	?	-131%	i	?
Cc1ccc(C)c(NC2=NC3(CCCCC3)N=C(N)N2)c1	-4%	0%	2%	-5%	i	21%
Cc1ccc(C#N)c(SCCN2CCCCC2)n1	-7%	11%	9%	-25%	i	0%
O=C(CC1C(=O)NCCN1C(=O)Nc1ccccc1)Nc1cc(Cl)cc(Cl)c1 (stereo not drawn)	-34%	26µM*	16µM*	-46%	i	?
O=C(Oc1ccc(Cl)cc1)c1ccc2nccnc2c1	2%	11%	15%	-10%	i	5%
COc1ccc(N2CCN(C(=S)NCCc3ccccc3)CC2)cc1	-4%	6%	0%	-1%	i	0%
CC(=O)c1cccc(-c2csc(N3CCC(C(N)=O)CC3)n2)c1	6%	·	·	-9%	i	2%
N=C1SCC(=O)N1c1ncc(Cc2ccc(F)cc2)s1	?	16µM*	?	-27%	?	?
NC(Cc1ccc(Cl)cc1)c1csc(Nc2ccc(C(F)(F)F)cn2)n1 (stereo not drawn)	-23%	?	?	-98%	32µM*	?
CCc1nc(Nc2ccc(F)c(Cl)c2)c2c3c(sc2n1)CCCC3	0%	·	·	-5%	i	8%
COc1ccc(S(=O)(=O)c2c(Nc3c(C)cccc3C)sc(C(=O)c3ccc(F)cc3)c2N)cc1	-14%	·	·	-3%	?	?
Cc1ccccc1NC1=C(Cl)C(=O)OC1OC(=O)c1ccco1 (stereo not drawn)	?	11µM*	?	-38%	?	-23%
COc1ccc2[nH]c3c(NCCC4=CCCCC4)ncnc3c2c1	?	16µM*	29µM*	-114%	?	?
CCOC(=O)c1ccc(NC(=S)N(CCCN(CC)CC)Cc2ccco2)cc1	-7%	-21%	-13%	-20%	i	-1%
COc1ccccc1Nc1c2ccccc2nc2ccccc12	-15%	?	16µM*	-28%	·	?
CCOc1ccc(NC(=O)C(=O)NCC(c2cccnc2)N2CCc3ccccc32)cc1 (stereo not drawn)	·	·	·	-25%	·	?
COc1cc(OC)c2c(-c3ccccc3)cc(=O)oc2c1C(CCN1CCCCC1)c1ccc(N(C)C)cc1 (stereo not drawn)	?	-29%	-21%	-70%	22µM*	?
CCC(C)C(=O)OC1CCC=C2C=CC(C)C(CCC3CC(O)CC(=O)O3)C21 (stereo not drawn)	10%	?	12µM*	-39%	i	-3%
CCOc1ccc2[nH]c(=O)c(CN(CCN3CCCC3)C(=S)Nc3ccccc3OCC)cc2c1	-34%	?	?	14µM*	?	16µM*
CC(=O)Nc1cc(-c2cccc(C(=O)NCCN(C)C)c2)cn2c(-c3ccccc3)cnc12	?	16µM*	?	-34%	i	68%
N#C/C(=C\Nc1ccc2cn[nH]c2c1)c1nc(-c2ccc(Cl)cc2)cs1	?	15µM*	18µM*	-21%	·	14%
CCCSc1nsc(NC(=O)CC)n1	1%	-4%	9%	-20%	i	?
Cc1ccccc1NC1=C/C(=N\S(=O)(=O)c2ccc(C(=O)O)cc2)c2ccccc2C1=O	8.9µM*	23µM*	23µM*	18µM*	10µM*	?
CC(C)(C)C(=O)NC(=S)NNC(=O)c1sc2ccccc2c1Cl	18µM*	12µM*	16µM*	11µM*	·	-20%
CN(C)c1ccc(N=Nc2cccc(F)c2)cc1	68%	10%	2%	-26%	i	-11%
